Calls of active or inactive are those of the source. Unless noted, the rule behind the calls is not given here.
Assays:
[1] = resazurin metabolic signal in HepG2 cells – cell-based, resazurin fluorescence, 24 h, PK04 Diversity Set, profiling panel (AID 1172); conditions: HepG2 viability, higher = more signal
[2] = budding yeast growth changes without added modifier – OD600, strain BY4716, 24 h, basal condition, primary screen (AID 1173); conditions: S. cerevisiae BY4716 growth, OD600, 24 h; higher = more signal, called active from +8 up or from −8 down
[3] = viability profiling in MM1S myeloma cells – cell-based, resazurin fluorescence, basal, 24 h, PK04 Diversity Set, profiling panel (AID 1174); conditions: higher = more signal, called active from +8 up or from −8 down;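 note: MM1S multiple myeloma cell line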
[4] = target: Dihydroorotate dehydrogenase (quinone), mitochondrial (Plasmodium falciparum (isolate 3D7)) (UniProt Q08210); test: inhibition of P. falciparum DHODH – biochemical, C-terminal His tag, absorbance 600 nm, primary screen (AID 1175); conditions: PfDHODH enzyme, DCIP absorbance 600 nm; higher = more signal, called active from +8 up or from −8 down;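 note: recombinant parasite enzyme with a five histidine tag at its C terminus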
Chain of Dihydroorotate dehydrogenase (quinone), mitochondrial (Plasmodium falciparum (isolate 3D7)) (Q08210 whole entry, looked up): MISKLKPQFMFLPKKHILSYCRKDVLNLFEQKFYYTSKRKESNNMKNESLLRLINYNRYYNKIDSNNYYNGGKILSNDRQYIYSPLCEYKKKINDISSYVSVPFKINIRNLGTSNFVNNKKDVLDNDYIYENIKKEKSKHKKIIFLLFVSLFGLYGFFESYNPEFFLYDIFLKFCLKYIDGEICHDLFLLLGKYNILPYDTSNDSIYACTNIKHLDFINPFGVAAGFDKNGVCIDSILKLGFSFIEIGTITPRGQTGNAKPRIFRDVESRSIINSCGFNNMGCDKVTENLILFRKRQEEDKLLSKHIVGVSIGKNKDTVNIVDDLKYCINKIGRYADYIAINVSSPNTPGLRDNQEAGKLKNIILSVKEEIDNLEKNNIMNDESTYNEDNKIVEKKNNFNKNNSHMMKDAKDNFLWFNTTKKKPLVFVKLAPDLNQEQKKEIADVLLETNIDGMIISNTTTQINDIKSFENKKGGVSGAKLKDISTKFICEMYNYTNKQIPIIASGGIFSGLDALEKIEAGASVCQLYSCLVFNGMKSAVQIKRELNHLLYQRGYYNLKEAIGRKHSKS

[5] = inhibition of PAO1 biofilm formation – strain PAO1, LB-PBS medium, absorbance 600 nm, primary screen (AID 1176); conditions: P. aeruginosa PAO1 growth/biofilm, A600, 12 h; higher = more signal
[6] = growth modulation of vineyard yeast isolate – strain RM11-1a, OD600, basal, 24 h, primary screen (AID 1177);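 note: cultures grown under basal conditions with no added stressor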; conditions: S. cerevisiae RM11-1a growth, OD600, 24 h; higher = more signal, called active from +8 up or from −8 down
[7] = growth of efflux-deficient E. coli DRC39 – strain DRC39, OD650, 24 h, E. coli filamentation inducers, primary screen (AID 1178);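 note: growth measured as culture turbidity by optical density at 650 nm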; conditions: E. coli DRC39 acrAB, higher = more signal, called active from +8 up or from −8 down
[8] = growth of efflux-deficient E. coli DRC39 – strain DRC39, OD650, 48 h, E. coli filamentation inducers, primary screen (AID 1179);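 note: screen aims at cell division blockers that make cells filament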; conditions: E. coli DRC39 delta-acrAB growth, higher = more signal, called active from +8 up or from −8 down
[9] = viability profiling in RPMI8226 myeloma cells – cell-based, resazurin fluorescence, basal, 24 h, PK04 Diversity Set, profiling panel (AID 1180); conditions: higher = more signal;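 note: RPMI8826 multiple myeloma cell line at 5000 cells per well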
[10] = target: E3 ubiquitin-protein ligase XIAP (Homo sapiens) (UniProt P98170); test: small molecules binding XIAP protein – biophysical, small-molecule microarray, fluorescence 635 nm, primary screen (AID 1181); conditions: higher = more signal;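 note: score merges 667 nm emission and signal to noise over triplicate slides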
Chain of E3 ubiquitin-protein ligase XIAP (Homo sapiens) (P98170 whole entry, looked up, the tested form may be a part): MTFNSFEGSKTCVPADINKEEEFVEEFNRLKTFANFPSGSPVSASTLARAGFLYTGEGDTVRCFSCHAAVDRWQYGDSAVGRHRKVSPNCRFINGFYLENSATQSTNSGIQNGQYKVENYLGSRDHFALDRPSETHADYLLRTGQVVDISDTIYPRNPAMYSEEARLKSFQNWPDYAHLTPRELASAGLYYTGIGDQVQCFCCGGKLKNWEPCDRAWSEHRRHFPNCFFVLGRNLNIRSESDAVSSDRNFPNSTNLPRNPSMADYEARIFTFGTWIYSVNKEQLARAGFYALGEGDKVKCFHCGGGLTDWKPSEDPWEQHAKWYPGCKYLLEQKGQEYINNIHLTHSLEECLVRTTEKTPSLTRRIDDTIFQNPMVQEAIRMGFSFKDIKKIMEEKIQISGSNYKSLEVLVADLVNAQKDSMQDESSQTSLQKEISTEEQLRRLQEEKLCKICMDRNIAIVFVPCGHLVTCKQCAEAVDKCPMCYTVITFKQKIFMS

[11] = system: XIP peptide (Xip251-270) binding; test: XIP fragment 251-270 binding compounds – biochemical, small-molecule microarray, fluorescence 635/667 nm, 0.1 µg/mL protein, primary screen (AID 1182); conditions: fluorescent protein binding, 635 nm, higher = more signal, called active from +8 up or from −8 down
[12] = system: XIP peptide (Xip251-270); test: compounds binding XIP fragment 251-270 – biochemical, small-molecule microarray, fluorescence 635/667 nm, 0.5 µg/mL protein, primary screen (AID 1183); conditions: fluorescence 635 nm, higher = more signal
[13] = blood-stage malaria parasite viability loss – strain 3D7, DAPI fluorescence, 100 nL, primary screen (AID 1184);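 note: parasites grown inside human red blood cells in medium with human serum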; conditions: P. falciparum 3D7 growth, 3 d, higher = more signal
[14] = target: Homeobox protein Hox-A13 (Mus musculus) (UniProt Q62424); test: disruptors of Hoxa13 oligonucleotide interaction – biochemical, fluorescence polarization, labeled oligonucleotide, primary screen (AID 1185); conditions: Hoxa13:DNA binding, 15 min, higher = more signal, called active from +8 up or from −8 down
Chain of Homeobox protein Hox-A13 (Mus musculus) (Q62424 whole entry, looked up): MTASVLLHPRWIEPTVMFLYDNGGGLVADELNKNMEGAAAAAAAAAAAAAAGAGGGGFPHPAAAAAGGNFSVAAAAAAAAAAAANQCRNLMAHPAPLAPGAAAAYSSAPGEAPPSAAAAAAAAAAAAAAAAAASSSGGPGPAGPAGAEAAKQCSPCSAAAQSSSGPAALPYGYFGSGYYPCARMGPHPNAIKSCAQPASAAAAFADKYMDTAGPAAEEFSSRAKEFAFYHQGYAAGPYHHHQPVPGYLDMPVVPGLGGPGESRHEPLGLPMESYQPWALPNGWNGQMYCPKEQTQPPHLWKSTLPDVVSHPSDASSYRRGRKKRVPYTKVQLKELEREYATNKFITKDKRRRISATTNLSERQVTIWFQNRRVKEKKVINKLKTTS

[15] = blockers of DNA damage checkpoint Chk1 activation – imaging, HeLa, hydroxyurea, phospho-Chk1 antibody, percent positive cells, primary screen (AID 1186); conditions: hydroxyurea-induced phospho-Chk1 immunofluorescence imaging, higher = more signal
[16] = blockers of DNA damage checkpoint Chk1 activation – imaging, HeLa, hydroxyurea, phospho-Chk1 nuclear intensity, primary screen (AID 1187); conditions: hydroxyurea-induced phospho-Chk1 immunofluorescence imaging, higher = more signal

| SMILES | z-score [1] | z-score [2] | z-score [3] | composite z-score [4] | z-score [5] | z-score [6] | z-score [7] | z-score [8] | z-score [9] | composite z-score [10] | composite z-score [11] | composite z-score [12] | z-score [13] | z-score [14] | z-score [15] | z-score [16] |
| --- | --- | --- | --- | --- | --- | --- | --- | --- | --- | --- | --- | --- | --- | --- | --- | --- |
| COC(=O)[C@@]1(Cc2ccc(OC)cc2)[C@H]2c3cc(C(=O)N4CCCC4)n(Cc4ccsc4Br)c3C[C@H]2CN1C(=O)c1ccccc1 | -1.78 | 0.567 (inactive) | -8.06 (active) | 0.276 (inactive) | 0.576 (inactive) | -0.0289 (inactive) | -0.0187 (inactive) | 0.126 (inactive) | -4.31 | 0.244 | -0.0625 (inactive) | 0.75 | -1.59 | -5.51 (inactive) | -0.592 (inactive) | -1.13 (inactive) |
| COc1cc2c(cc1OC)CN(C(=O)[C@@H]1[C@H]3C(=O)O[C@H](c4ccccc4)[C@H](c4ccccc4)N3[C@H](c3ccc(O)cc3)[C@@]13C(=O)Nc1ccc(C#CC4(O)CCCCCC4)cc13)CC2 | 0.396 | -0.313 (inactive) | 0.323 (inactive) | -0.495 (inactive) | 0.958 (inactive) | 0.525 (inactive) | 0.241 (inactive) | 0.475 (inactive) | 0.777 | -0.0559 | 0.479 (inactive) | 0.774 | -0.489 | -1.53 (inactive) | 0.263 (inactive) | 0.812 (inactive) |
| CCOC(=O)[C@H]1CC=C2CC1C(=O)N1CCC[C@@H]1[C@@H]2O[Si](C)(C)C(C)(C)C (some centres undefined) | 0.706 | -14.4 (active) | 0.425 (inactive) | -0.458 (inactive) | 0.543 (inactive) | -0.335 (inactive) | 0.665 (inactive) | -0.17 (inactive) | 1.04 | -0.167 | -0.473 (inactive) | -0.216 | -0.575 | -5.97 (inactive) | -0.696 (inactive) | -0.559 (inactive) |
| COCCOC(=O)N1C(=O)[C@@]2(c3ccccc31)[C@H](c1ccc(O)cc1)N1[C@H](c3ccccc3)[C@H](c3ccccc3)OC(=O)[C@H]1[C@@H]2C(=O)NC[C@H](O)c1ccccc1 | -0.796 | 0.861 (inactive) | -0.397 (inactive) | 0.873 (inactive) | 0.173 (inactive) | 0.957 (inactive) | -1.12 (inactive) | -1.29 (inactive) | -0.199 | 0.201 | 2.15 (inactive) | 0.837 | -0.682 | -5.58 (inactive) | -0.229 (inactive) | -0.211 (inactive) |
| CC(C)OC(=O)C=C1C[C@@H](c2ccccc2C(F)(F)F)O[C@@H](c2ccccc2C(F)(F)F)O1 | -0.111 | 0.0349 (inactive) | 0.493 (inactive) | -1.12 (inactive) | -0.212 (inactive) | 0.123 (inactive) | -1.23 (inactive) | 0.217 (inactive) | -0.818 | 0.193 | -0.245 (inactive) | -0.277 | -1.82 | 0.189 (inactive) | -0.319 (inactive) | -0.595 (inactive) |
| C=CCOC(=O)[C@H]1[C@@H]2C(=O)O[C@@H](c3ccccc3)[C@@H](c3ccccc3)N2[C@@H](c2ccc(OCCOC(=O)[C@@H]3C[C@@H]4C(=O)N5CCC[C@H]5C(=O)N4[C@@H]3c3cccc(OCCO)c3)cc2)[C@]12C(=O)Nc1ccccc12 | -1 | 1.15 (inactive) | 0.0098 (inactive) | 0.613 (inactive) | 2.06 (inactive) | 1.76 (inactive) | -0.701 (inactive) | -1.5 (inactive) | -0.0769 | -0.22 | 1.48 (inactive) | 0.846 | -1.71 | -0.113 (inactive) | -0.934 (inactive) | -0.0548 (inactive) |
| CCCCCCC#C[Si](O[C@H](c1ccccc1)c1cn([C@H](CO)Cc2ccccc2)nn1)(C(C)C)C(C)C | 1.13 | -1.93 (inactive) | 0.389 (inactive) | -3.69 (inactive) | 0.395 (inactive) | -0.297 (inactive) | 0.953 (inactive) | 1.57 (inactive) | 0.881 | -0.157 | 0.207 (inactive) | 0.0718 | 0.221 | -1.34 (inactive) | -0.653 (inactive) | -0.496 (inactive) |
| COCCOC(=O)N1C(=O)[C@@]2(c3cc(C#CC4=CCCCC4)ccc31)[C@H](C(N)=O)[C@H]1C(=O)O[C@H](c3ccccc3)[C@H](c3ccccc3)N1[C@@H]2c1ccc(OCCO)cc1 | -0.746 | 1.04 (inactive) | -1.95 (inactive) | 0.948 (inactive) | 1.67 (inactive) | 2.53 (inactive) | 0.0123 (inactive) | 0.505 (inactive) | -3.18 | -0.102 | 0.134 (inactive) | 0.729 | -2 | 2.15 (inactive) | -0.116 (inactive) | -0.321 (inactive) |
| CC(C)C[C@@H]1NC(=O)[C@H]2C[C@@H](C(=O)NCCCCCCN)[C@@H](c3ccc(O)cc3)N2C1=O | -0.632 | -0.134 (inactive) | -0.403 (inactive) | 0.0444 (inactive) | -0.226 (inactive) | -0.459 (inactive) | -0.396 (inactive) | -0.975 (inactive) | -0.299 | -0.338 | 1.43 (inactive) | 0.776 | -0.108 | -2.64 (inactive) | 0.273 (inactive) | -0.265 (inactive) |

Reference: PubChem BioAssay
